From PubChem BioAssay (NCI)
This is part of a sample that, as a whole, favours compounds with a hit. Of some 79,000 tested, about 15% had one in any assay. Values without a mark were called inactive. Active and inactive are the calls of the source. Cut-off read from the data, not from the text of the source: active = growth inhibition above about 70%; inactive = the rest.

Tests used:
[1] = NCI Yeast Anticancer Drug Screen. Data for the rad50 strain (AID 155);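 note: 0% = growth of vehicle-only cultures of the same strain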; settings: S. cerevisiae rad50 strain growth inhibition, active compounds read high
In short: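 Cells are treated with compound, grown, and their growth is then scored against vehicle-only cultures of the same repair-deficient yeast strain.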

[2] = NCI Yeast Anticancer Drug Screen. Data for the mec2-1 strain (AID 157); settings: S. cerevisiae mec2-1 strain, active compounds read high
In short: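 Using mec2-1 yeast: add compound, measure growth, express inhibition versus vehicle-treated cultures.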

[3] = NCI Yeast Anticancer Drug Screen. Data for the sgs1 mgt1 strain (AID 161);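 note: 0% = growth of cultures given vehicle only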; settings: S. cerevisiae sgs1 mgt1 strain, active compounds read high
In short: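 Yeast cells carrying a defined DNA-repair defect were exposed to test compounds. Growth inhibition was measured relative to vehicle-treated controls.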

[4] = NCI Yeast Anticancer Drug Screen. Data for the cln2 rad14 strain (AID 165);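 note: 0% = growth equal to vehicle treated cultures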; settings: S. cerevisiae cln2 rad14 strain, active compounds read high
In short: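 Yeast strain cln2 rad14, bearing defects in cell cycle control and DNA repair, serves as the test system; values reflect growth inhibition compared with vehicle.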

[5] = NCI Yeast Anticancer Drug Screen. Data for the bub3 strain (AID 167); settings: S. cerevisiae bub3 mutant strain, active compounds read high
In short: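 Part of a panel of yeast mutants defective in DNA damage repair or cell cycle regulation. Each strain is grown with compound, and inhibition is calculated relative to solvent-treated cultures.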

[6] = NCI Yeast Anticancer Drug Screen. Data for the mlh1 rad18 strain (AID 175); settings: S. cerevisiae mlh1 rad18 strain growth inhibition, active compounds read high
In short: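 Steps: expose repair-defective yeast to compound; measure growth; express inhibition against vehicle-treated controls.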

[7] = at 5.0 µM (retest, dose inferred, filed as 0.5)
[8] = at 50.0 µM (retest, dose inferred, filed as 5.0)

SMILES | growth inhibition [1, 7] | growth inhibition [1, 8] | growth inhibition ([1]; at 50.0 µM) | growth inhibition [2, 7] | growth inhibition [2, 8] | growth inhibition ([2]; at 50.0 µM) | growth inhibition [3, 7] | growth inhibition [3, 8] | growth inhibition ([3]; at 50.0 µM) | growth inhibition [4, 7] | growth inhibition [4, 8] | growth inhibition ([4]; at 50.0 µM) | growth inhibition [5, 7] | growth inhibition [5, 8] | growth inhibition ([5]; at 50.0 µM) | growth inhibition [6, 7] | growth inhibition [6, 8] | growth inhibition ([6]; at 50.0 µM)
O=C1CC2CCCC(C1)N2Cc1ccccc1 | 2% | 26% | 71.5% (active) | 4% | 28% | -6.1% | 15% | 47% | 62.5% | -69% | 47% | 37.5% | -2% | 25% | 34.9% | 7% | 24% | 51.7%
CCO[C@@H]([CH2][Hg][Cl])[C@](C)([CH2][Hg][Cl])OCC | 99% (active) | 99% (active) | 99.4% (active) | 99% (active) | 99% (active) | 99.6% (active) | 99% (active) | 99% (active) | 99.5% (active) | 98% (active) | 99% (active) | 99.3% (active) | 99% (active) | 99% (active) | 99.3% (active) | 99% (active) | 99% (active) | 99.3% (active)
S=P(Nc1ccc(Cl)cc1)(Nc1ccc(Cl)cc1)c1ccccc1 | 45% | 90% (active) | 97.8% (active) | 20% | 33% | 99.2% (active) | 18% | 65% | 97.1% (active) | 37% | 89% (active) | 95.6% (active) | 38% | 86% (active) | 99.1% (active) | 53% | 95% (active) | 99% (active)
CCC[CH2][Sn]([CH2]CCC)[S]CC(N)C(=O)O (configuration not stated) | 63% | 98% (active) | 98.5% (active) | 67% | 99% (active) | 98.5% (active) | 56% | 95% (active) | 98.1% (active) | 49% | 98% (active) | 98.1% (active) | 80% (active) | 99% (active) | 98% (active) | 62% | 98% (active) | 97.9% (active)
O=[N+]([O-])c1cc([N+](=O)[O-])c(Cl)s1 | 98% (active) | 99% (active) | 99.5% (active) | 99% (active) | 83% (active) | 99.7% (active) | 99% (active) | 100% (active) | 99.4% (active) | 99% (active) | 98% (active) | 99.3% (active) | 99% (active) | 99% (active) | 99.5% (active) | 99% (active) | 99% (active) | 99.6% (active)
CCCCCCCCCCCCCCCCOC[C@@H](COC(c1ccccc1)(c1ccccc1)c1ccccc1)O[P+](=S)OC (some centres not stated) | 31% | 67% | 62.4% | 20% | 39% | 85.8% (active) | 18% | 55% | 86.5% (active) | 36% | 29% | 77.6% (active) | 43% | 58% | 82.4% (active) | 22% | 32% | 91.1% (active)
C[CH2][Sn]([CH2]C(=O)OC)([CH2]C(=O)OC)[c]1ccccc1 | 97% (active) | 97% (active) | 83.7% (active) | 98% (active) | 98% (active) | 89.2% (active) | 98% (active) | 98% (active) | 87.8% (active) | 86% (active) | 97% (active) | 84.7% (active) | 98% (active) | 98% (active) | 86% (active) | 97% (active) | 97% (active) | 90.8% (active)
CNP1(=O)OC(c2ccccc2)=CCN1CCCl (configuration not stated) | 3% | -1% | 76.3% (active) | -2% | 10% | 47.6% | 5% | -1% | 58.8% | 0% | 6% | -30.3% | 0% | -2% | 23.9% | 0% | 5% | 71.2% (active)
C/C(=N\Nc1ccccc1)C(CN(C)C)C(c1ccccc1)c1c(O)c2ccccc2oc1=O (configuration not stated) | 24% | 24% | 88.2% (active) | 14% | 14% | 86.2% (active) | 16% | 16% | 87.8% (active) | 5% | 5% | 86% (active) | 10% | 10% | 83.6% (active) | 12% | 12% | 86.5% (active)
O=[N+]([O-])/C=C/c1ccc(Cl)cc1[N+](=O)[O-] | 97% (active) | 98% (active) | 99.2% (active) | 98% (active) | 99% (active) | 99.6% (active) | 99% (active) | 99% (active) | 99.5% (active) | 98% (active) | 97% (active) | 99.3% (active) | 99% (active) | 99% (active) | 99.4% (active) | 96% (active) | 99% (active) | 99.2% (active)
O=C(O)c1ccccc1.[Zn+2] | 1% | -5% | 19.4% | 3% | -10% | 8.6% | 4% | 9% | 15.5% | -3% | -21% | -74.6% | -8% | -1% | 45.6% | 6% | 10% | 1.9%
COc1cc(/C=C(\C)[N+](=O)[O-])cc(Br)c1O | 0% | 61% | 86.7% (active) | 1% | 82% (active) | 90.8% (active) | 8% | 91% (active) | 91% (active) | 3% | 43% | 53.5% | -3% | 54% | 93% (active) | 2% | 81% (active) | 98.7% (active)
CC1=C(O)C(=O)C=C2C1=CC=C1[C@@]2(C)CC[C@@]2(C)[C@@H]3C[C@](C)(C(=O)O)CC[C@]3(C)CC[C@]12C | 65% | 96% (active) | 90% (active) | 74% (active) | 98% (active) | 93.5% (active) | 83% (active) | 99% (active) | 93.6% (active) | 92% (active) | 98% (active) | 91% (active) | 95% (active) | 99% (active) | 92.5% (active) | 74% (active) | 97% (active) | 84% (active)
CC(C)(C)[Si](OC(=O)N(CCCl)CCCl)(c1ccccc1)c1ccccc1 | 22% | 82% (active) | 67.2% | 10% | 76% (active) | 20.8% | 13% | 82% (active) | 79.5% (active) | 19% | 83% (active) | 68.4% | -2% | 93% (active) | 68.6% | 15% | 85% (active) | 90.3% (active)
CNC1C(O)CC(OC2C/C=C(\C)C/C(C)=C/C=C/CCC(C)CNC(=O)/C=C/C=C/C2C)OC1C (configuration not stated) | -6% | 99% (active) | 14.4% | 19% | 100% (active) | 63.1% | 31% | 100% (active) | 98.3% (active) | -14% | 99% (active) | 99.2% (active) | 20% | 100% (active) | 99.5% (active) | 18% | 100% (active) | 99.1% (active)
O=C1N[C@H]2[C@H](O)[C@H](O)[C@@H](O)[C@H](O)[C@@H]2c2cc3c(c(O)c21)OCO3 | 12% | 70% (active) | 69% | 19% | 70% (active) | 65.8% | 17% | 58% | 67.2% | 32% | 66% | 69% | 19% | 60% | 68.7% | 26% | 84% (active) | 58.2%
NNc1ccccc1 | 13% | 97% (active) | 98.6% (active) | 1% | 95% (active) | 97.3% (active) | 3% | 98% (active) | 98.8% (active) | 0% | 96% (active) | 96.8% (active) | 9% | 98% (active) | 96.2% (active) | 15% | 98% (active) | 98.6% (active)
[Se]C1=NCCN1 | 6% | 53% | 94.6% (active) | 7% | 34% | 92.3% (active) | 3% | 39% | 95.6% (active) | 6% | 48% | 77.8% (active) | 4% | 96% (active) | 84% (active) | 6% | 89% (active) | 92.2% (active)
CCCCOOC(=O)c1ccccc1C(=O)OOCCCC | 47% | 99% (active) | 99.3% (active) | 33% | 100% (active) | 99.5% (active) | 41% | 100% (active) | 99% (active) | 51% | 99% (active) | 98.7% (active) | 30% | 100% (active) | 99.5% (active) | 70% (active) | 99% (active) | 98.8% (active)
